High-throughput results as filed in PubChem BioAssay.
Rows were chosen to be rich in hits. Some 4.2% of all compounds tested hit in one or more screens of this group.
SW480 rerep: induces DNA re-replication in SW480 colon adenocarcinoma cells | SW480 DNA re-replication, Hoechst DNA content imaging, 48 h | Potency, µM (series often up to 46.1 µM), inactives show at the top dose re-replication activation, most hits filed as activators | 340,000 tested, 1.8% active | AID 624297; also: % of control where 0% means no effect; nearly all actives have a fitted effect of over 55% in size
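Per well, 250 cells were exposed to pinned compound for 48 hr. Nuclear DNA was visualised with Hoechst (40 min, 37 C) and total object intensity recorded by fluorescence scanning.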
MCF10A rereplic: induces DNA re-replication in MCF 10a normal breast cells | MCF 10A DNA re-replication, Hoechst nuclear intensity, 48 h | Potency, µM (doses to about 46.1 µM), without a hit: at the top dose activity, positive = re-replication, usual class: activators | 350,000 tested, 2.9% active | AID 624296; also: % of control where 0% means no effect; nearly all actives have a fitted effect of over 50% in size
AT treatment: potential ataxia-telangiectasia treatments restoring KAP-1 phosphorylation | Potency, µM (top dose mostly 57.5 µM), without a hit: at the highest dose activation, usual class: activators | 320,000 tested, 0.19% active | F2112 A-T fibroblasts, KAP-1 phosphorylation AlphaLISA; neocarzinostatin DNA damage 30 min before lysis | AID 485349; also: % of control where 0% means no effect; nearly all actives have a fitted effect of over 45% in size
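hTERT-immortalized A-T patient fibroblasts (F2112), 500 cells/well in OPTI-MEM, 1% FBS, got compounds for 60 min, then NCS for 30 min at 37C. Lysates were then assayed for phospho-KAP-1 by AlphaLISA (anti-pKAP1 donor, anti-KAP1 acceptor beads), 6 hr at 25C.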
Mito fusion act: mitochondrial division inhibition or fusion activation | Potency, µM (titrated, usually from 46.1 µM), for the others: at the top dose growth rescue (activation), hits mostly activators | 320,000 tested, 0.23% active | AID 485298 | S. cerevisiae fusion-defective mutant growth rescue, CellTiterGlo 48 h; also: % of control where 0% means no effect; nearly all actives have a fitted effect of over 45% in size
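Yeast fusion mutant, YPEG (non-fermentable carbon), compound, 48 h at 37C non-permissive; CellTiterGlo added, 10 min RT, luminescence read. Rescued growth = division inhibition.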
Integrin act MD: integrin-mediated muscular dystrophy alleviation activation; alpha7betagal myoblasts, beta-gal FDG fluorescence, 48 h; Potency, µM (series often up to 38.3 µM), for the others: top-dose activation, hits mostly activators; 350,000 tested, 0.064% active;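 also: 100% = response of the positive control SU9516; nearly all actives have a fitted effect of over 60% in size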
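Alpha7betagal+/- myoblasts (passage 13) were plated 16-24 hr, then exposed to compounds (1:260 dilution of DMSO stock) for 48 hours at 37C. After MPER lysis, β-galactosidase reporter activity was read as FDG fluorescence (ex 480/em 540) after 30 minutes.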
Active calls of the source: *; ? = inconclusive; nt = no result shown; [ ] = dose if it differs, or a comment. Calls follow the shape of the dose curve; as a rule, active = well fitted activation curve with a large enough effect; inconclusive = small, poorly fitted or top-dose-only effect; inactive = no such curve, though single readings can be large or run the other way. Potency is read from the fitted curve at half-maximal effect.

SMILES | SW480 rerep | MCF10A rereplic | AT treatment | Mito fusion act | Integrin act MD
CC1(c2ccccc2)ON(c2ccccc2C(F)(F)F)C1=O (stereo not drawn) | nt | nt | 25% | -18% | nt
COCCN1CCN(C(=O)C2CCC(=O)N(Cc3ccccc3OC)C2)CC1 (stereo not drawn) | -23% | -3% | -7% | 1% | 27%
COc1ccc(C(C)(C)C)cc1NC(=S)NCCN1CCOCC1 | -4% | 15% | 12% | -3% | -19%
O=C(c1ccccc1)c1ccccc1N1C(=O)C=CC1=O | ? | 5.2µM* | ? | -3% | -38%
CC(C)NCC(O)Cn1c2c(c3ccccc31)CCc1c-2cnn1-c1ccccc1 (stereo not drawn) | 21% | 18µM* | 4% | -8% | -5%
COc1ccc(NC(=O)c2cc3ccccc3cc2O)cc1 | ? | 4.6µM* | 2% | -16% | 22%
N/C(=N\OC(=O)c1cc([N+](=O)[O-])ccc1Cl)c1cccnc1 | ? | 18µM* | 3% | -3% | -23%
CCn1c(O)c(N=NC(=O)CNC(=O)Cc2ccccc2)c2ccccc21 | -3% | -2% | 13% | -1% | -25%
Cc1ccccc1SCC(=O)NNC(=O)c1ccccc1O | 13µM* | -8% | -6% | 2% | -45%
CC(C)C(=O)Nc1ccc(-c2nc3cccnc3o2)cc1 | -14% | ? | -4% | 8% | 0%
COCC(=O)Nc1cc(Sc2ccccc2)ccc1N=C(NC(=O)OC)NC(=O)OC | 17µM* | 7.5µM* | nt | nt | nt
COc1cc2c(cc1OC)C(=O)CCC2 | -1% | 0% | nt | nt | 8%
O=c1[nH]c(-c2ccccc2)ncc1OCc1ccccc1 | -8% | -4% | nt | nt | -6%
CCCCn1c(N)c(N(Cc2ccccc2OC)C(=O)COc2ccccc2OC)c(=O)[nH]c1=O | -1% | -1% | -1% | -1% | 14%
Cc1cccc(C2=NN(c3ccccc3)[C@H](CO)[C@H]2c2ccccc2)c1 | 16µM* | 2.3µM* | 19% | nt | 0%
CC(C)(C)c1ccc(Cn2c(=O)cnc3ccccc32)cc1 | ? | 15µM* | 5% | 11% | -3%
O=C1OCCN1C(=O)[C@H]1[C@H](c2ccc(Cl)cc2)C(c2ccc(F)cc2)=NN1c1ccccc1 | ? | 3.7µM* | 23% | nt | 1%
O=C(Nc1ccc([N+](=O)[O-])cc1)Nc1ccon1 | ? | 5.8µM* | -10% | -9% | -18%
FC(F)(F)c1ccccc1NC(=S)NN=C1CCCCCC1 | 12µM* | ? | 0% | 5% | 14%
Nc1cc(C(=O)N2CCN(c3cccc(Cl)c3)CC2)ccc1N1CC2CC(C1)c1cccc(=O)n1C2 (stereo not drawn) | nt | nt | nt | nt | -9%
CC(/C=N/NC(=O)c1cc(-c2ccc(Cl)cc2)nc2ccccc12)=C\c1ccco1 | 5.2µM* | 0.65µM* | -7% | 10% | -2%
C=C(C)COc1ccc(-c2ncncc2-c2ccc(Br)cc2)c(O)c1 | 1% | ? | 9% | -20% | 0%
CCOC(=O)COc1ccccc1/C=C\[N+](=O)[O-] | 4.1µM* | ? | -4% | 0% | -44%
COc1ccc(-c2[nH]ncc2CN2CCN(Cc3cccs3)CC2)cc1F | 4% | -2% | -2% | -3% | -14%
O=C(CCNC(=O)c1ccc([N+](=O)[O-])cc1)Nc1ccccc1N1CCCCC1 | -14% | -6% | 8% | 19% | 0%
O=C(CSc1c2c(nc3cc(Cl)ccc13)CCCC2)NCCCN1CCOCC1 | ? | 23µM* | 7% | 17% | -41%
CCC(C)Oc1ccccc1C1CC(=O)NC2=C1C(=O)CCC2 (stereo not drawn) | 18µM* | ? | 7% | 1% | 2%
COc1ccc(-n2nnnc2SCC(=O)c2cccc(OC)c2)cc1 | -6% | ? | 6% | 2% | -5%
COc1ccc(-c2sc3ccccc3c2/C=C/c2ccncc2)cc1 | 1% | 7.3µM* | 6% | nt | 5%
O=C(NC(Nc1ncc(S(=O)(=O)c2ccc([N+](=O)[O-])cc2)s1)(C(F)(F)F)C(F)(F)F)c1ccc(Cl)cc1 | ? | 9.2µM* | 1% | 11% | -55%
